ALOX12 inhib = 12-hLO (ALOX12) enzyme inhibition. 0.12% of 150,000 active. Potency, µM (doses to about 57.1 µM), hits mostly inhibitors. AID 1452. purified 12-hLO, xylenol orange hydroperoxide absorbance; active = well fitted inhibition curve with a large enough effect; inconclusive = small, poorly fitted or top-dose-only effect; also: nearly all actives have a fitted effect of over 55% in size
Target sequence (P18054 whole entry, looked up): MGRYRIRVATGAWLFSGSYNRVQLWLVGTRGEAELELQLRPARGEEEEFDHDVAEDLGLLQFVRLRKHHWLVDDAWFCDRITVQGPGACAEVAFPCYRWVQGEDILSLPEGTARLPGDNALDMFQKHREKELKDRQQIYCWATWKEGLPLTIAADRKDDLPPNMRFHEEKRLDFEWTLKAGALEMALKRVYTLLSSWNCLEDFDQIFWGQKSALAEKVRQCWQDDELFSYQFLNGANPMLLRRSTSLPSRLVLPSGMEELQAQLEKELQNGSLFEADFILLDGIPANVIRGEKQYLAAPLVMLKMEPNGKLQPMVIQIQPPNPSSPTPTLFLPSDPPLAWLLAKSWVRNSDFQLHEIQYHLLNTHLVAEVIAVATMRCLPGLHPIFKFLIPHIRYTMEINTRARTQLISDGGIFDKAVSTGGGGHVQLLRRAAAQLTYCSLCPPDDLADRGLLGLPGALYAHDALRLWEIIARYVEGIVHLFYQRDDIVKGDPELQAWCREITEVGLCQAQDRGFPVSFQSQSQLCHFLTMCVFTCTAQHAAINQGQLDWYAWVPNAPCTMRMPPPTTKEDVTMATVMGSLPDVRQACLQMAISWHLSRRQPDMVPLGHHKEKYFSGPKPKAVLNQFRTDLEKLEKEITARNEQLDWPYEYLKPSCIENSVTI
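150 nM 12hLO, 25 mM Hepes pH 7.0 + 0.01% Triton X-100; cpd preinc 15 min RT; 40 uM arachidonic acid, 30 min RT; Fe-XO 30 min; A573/A405 ratio as read-out.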
PNC assembly inh = perinucleolar compartment assembly inhibition | activity change (PNC), negative = inhibition, % at 10 µM | PC3M PTB-GFP, PNC prevalence imaging, 16 h; hits give low values | 3.1% of 140,000 active;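 active = readout at or below -70, meaning at least 70% loss of cells showing the perinucleolar compartment, a nuclear body marking cancer cells; inconclusive = readout between -30 and a set limit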
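PC3M cells stably expressing PTB-GFP, 750–1000 cells/well, treated 16 h at 37 °C with compound (23 nl of library stock), in duplicate. After paraformaldehyde fixation and Hoechst stain, imaged at 20x; PNC prevalence scored by image analysis.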
ALDH1A1 inh-1 = inhibitors of human aldehyde dehydrogenase 1A1; P00352; Purified ALDH1A1, NADH fluorescence, propionaldehyde substrate; Potency, µM (series often up to 75.3 µM), usual class: inhibitors; 7.3% of 220,000 active; AID 1030; active = well fitted inhibition curve with a large enough effect, not every such curve was filed as active; inconclusive = small, poorly fitted or top-dose-only effect, or another doubt; inactive = no such curve, though single readings can be large or run the other way
HPGD block = HPGD (human) dehydrogenase inhibition | P15428 | purified HPGD, NADH fluorescence kinetic, PGE2 substrate | Potency, µM, most hits filed as inhibitors | 4.3% of 150,000 active | AID 894; active = well fitted inhibition curve with a large enough effect, not every such curve was filed as active; inconclusive = small, poorly fitted or top-dose-only effect, or another doubt; inactive = no such curve, though single readings can be large or run the other way
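20 nM HPGD preincubated 15 min at room temperature with compound in 50 mM Tris-HCl pH 8, 0.01% Tween 20. Started with 1 mM NAD+ and 30 uM prostaglandin E2; NADH fluorescence (360/450 nm) read 5 times over 30-s intervals, last minus first.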
Lamin A splicing = LMNA splicing modulation; HeLa LMNA splicing GFP/RFP minigene ratio, 48 h; 0.01% of 200,000 active; Potency, µM (highest dose often 46.1 µM), actives largely listed as inhibitors; active = well fitted inhibition curve with a large enough effect in the signal ratio, with a control signal flat, not every such curve was filed as active; inconclusive = small, poorly fitted or top-dose-only effect, or effect the other way, or a change in a side signal; the % refers to the signal ratio
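S3 HeLa stable clones carrying a lamin A-EGFP splicing minigene plus DsRed2 were seeded at 600 cells/well in Opti-MEM with 2% FBS, pin-dosed and incubated 48 h at 37°C. Acumen cytometry (488 nm) gave the GFP/RFP total-intensity ratio.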
HPGD inh cf = confirmation of human HPGD inhibitors. shares compounds with HPGD block. Potency, µM (top dose mostly 57.1 µM), hits mostly inhibitors. 90% of 90 active. recombinant HPGD, NADH fluorescence, PGE2 substrate
ALDH1A1 inh-2 = Blocks ALDH1A1 NADH production, follow-up. shares compounds with ALDH1A1 inh-1. 90% of 90 active. purified ALDH1A1, NADH fluorescence, propionaldehyde/NAD+. Potency, µM (titrated, usually from 57.1 µM), usual class: inhibitors. AID 493210
Numbers stand for hits; i = inactive; ? = inconclusive; nt = no result shown; [ ] = remark or other dose. This is a sample that favours compounds with a hit; in the whole collection about 10% have one here. Unless noted, calls follow the shape of the full dose curve.

SMILES | ALOX12 inhib | PNC assembly inh | ALDH1A1 inh-1 | HPGD block | Lamin A splicing | ALDH1A1 inh-2 | others
CC1O[C@@H](O[C@H]2C(Oc3cc(O)c4c(c3)OC(c3ccc(O)cc3)CC4=O)OC(CO)C(O)C2O)C(O)C(O)C1O (stereo partly drawn) | i | nt | i | i | i | nt
Cc1ccc(SCCNC(=S)Nc2ccccc2)cc1 | ? | i | i | i | ? | nt
COCCNC(=O)c1cc2oc3ccccc3c2n1C | i | i | ? | 1.4µM | i | nt | HPGD inh cf=1.6µM
CC(C)CCNC(=O)CN(CC1CCCO1)C(=O)CCC(=O)Nc1ccccn1 (stereo not drawn) | i | i | i | i | i | nt
Cn1nnnc1SCC(=O)NCc1ccco1 | i | i | i | i | i | nt
CCCCOc1ccc(C(=O)CCN2CCCCC2)cc1 | i | i | 0.045µM | i | ? | 0.79µM
COc1ccc(N2CCN(C(=O)c3ccc(CSc4ccccc4)cc3)CC2)cc1 | i | i | i | i | i | nt | HPGD inh cf=i
CCc1ccccc1NC(=O)Cn1ccn(Cc2ccccc2)c(=O)c1=O | nt | nt | nt | nt | i | nt
Cc1ccc(S(=O)(=O)N[C@@H](Cc2ccccc2)C(=O)CCl)cc1 | i | i | 0.79µM | 20µM | ? | 0.45µM
O=C(Cc1ccccc1I)Nc1ccccc1 | i | nt | i | i | nt | nt
CS(=O)(=O)c1ccc(Cn2c3c(c4cc(F)cc(F)c42)CCC[C@H]3CC(=O)O)cc1 | i | nt | 0.11µM | i | nt | 0.35µM
CCCCCSc1nc2c(c(=O)[nH]c(=O)n2C)n1CCc1ccccc1 | i | ? | 0.71µM | i | i | 1.3µM
Cc1cccc(Cn2c(N3CCCCC3C)nc3c2c(=O)[nH]c(=O)n3C)c1 (stereo not drawn) | i | i | 0.28µM | i | i | 0.25µM
COc1cc(NC(=O)CN2CCN(S(=O)(=O)c3ccc(C(C)C)cc3)CC2)cc(OC)c1 | i | i | 2.2µM | i | i | 3.2µM
COc1ccc(CNC(=O)C(c2ccco2)N(C(=O)c2ccccn2)c2ccccc2)cc1 (stereo not drawn) | nt | nt | ? | nt | i | nt
Clc1ccc(CSc2ccc(-c3ccco3)nn2)cc1 | nt | nt | i | nt | nt | nt
C=CCn1c(COc2ccc(F)cc2)nnc1SCC(=O)c1c[nH]c2c(CC)cccc12 | i | i | i | i | i | nt
CCc1cccc(CC)c1NC(=O)c1cccc(NC(=O)c2ccccc2)c1 | i | i | i | i | i | nt
O=C(CNCCN1CCOCC1)Nc1ccccc1Sc1ccccc1 | i | i | 32µM | i | i | nt
Nc1nc(NC(=O)Cc2ccccc2)nn1-c1ccccc1 | i | i | i | i | i | nt
Cn1cnc(S(=O)(=O)N2CCC(C(=O)NCc3ccccc3)CC2)c1 | nt | nt | nt | nt | i | nt
CC(C)(C)c1ccc(S(=O)(=O)Nc2cccnc2)cc1 | i | i | ? | i | ? | nt
CCNc1ncc2nc(-c3ccc(Cl)cc3)c(=O)n(CCC#N)c2n1 | nt | nt | ? | nt | i | nt
Cn1c(=O)c2c(nc(NCc3ccc4c(c3)OCO4)n2Cc2ccccc2)n(C)c1=O | i | i | ? | i | ? | nt
Cc1cccc2c1N(CCCOc1ccccc1)C(=O)C2=O | i | i | 0.035µM | 28µM | i | 0.045µM
COc1cc(/C=N/Nc2ncc(C(F)(F)F)cc2Cl)cc(OC)c1OC | i | i | i | ? | ? | nt
COC(=O)c1ccsc1NC(=O)CSc1nnnn1-c1ccccc1SC | i | i | 0.13µM | i | i | 0.32µM
CC1=CCC2C(=O)N(c3ccc(C(=O)N4CCCCCC4)cc3)C(=O)C2C1 (stereo not drawn) | i | i | ? | 1.4µM | i | nt | HPGD inh cf=0.79µM
Cc1cccc(-n2cnc3cc(C(=O)N4CCCCC4)ccc32)c1 | i | i | 4µM | 0.071µM | i | nt | HPGD inh cf=0.056µM

High-throughput results deposited in PubChem BioAssay by National Center for Advancing Translational Sciences (NCATS).
